These results are taken from PubChem BioAssay.

Several values for one entry are separate records, joined by “and”; a condition that tells them apart may be missing. Equal entries are not always repeated. Activity calls are given as the source filed them. Unless noted, how the calls were made is not given here.

Assay [1] can be described thus: liver-stage malaria parasite growth inhibition, primary screen, cell-based, HepG2, luciferase luminescence, HepG2 viability (AID 624349; in the data active means parasite load remaining mostly below about 12%, no sharp cut-off; inactive means mostly above about 10%;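 further: 100% = mean of DMSO negative control wells on the same plate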). Conditions: P. berghei liver stage in HepG2, luciferase luminescence, concentration not given here; parasite load remaining: stronger effect = lower value; viability: measured here: HepG2 viability without parasites.
Assay [2] is described as follows: Cy5 fluorescence interference with SSB-bound oligo, artefact control for HCV NS3 helicase inhibitor project, biochemical, NIH Clinical Collection, E. coli SSB (AID 743268).
Assay [3] relates to Hepatitis C virus NS3 helicase. In words: HCV NS3 helicase inhibitors, primary screen, biochemical, fluorescence polarization, NIH Clinical Collection (AID 743270). Conditions: NS3 helicase binding to Cy5-dT15 DNA, stronger effect = higher value, concentration not given here. A general note: Fluorescence polarisation rises when a labelled molecule tumbles more slowly, as on binding a larger partner.

Assay [4] addresses Single-stranded DNA-binding protein (Escherichia coli (strain K12)) (UniProt P0AGE0). In words: E. coli SSB displacement from DNA, counter-screen for HCV NS3 helicase inhibitor project, biochemical, fluorescence polarization, NIH Clinical Collection (AID 743271; in the data active means inhibition above about 28%). Conditions: stronger effect = higher value, concentration not given here. A general note: Counterscreens check selectivity or assay interference.

Assay [5] is described as follows: fluorescence interference in NS3h assay format, artefact control for HCV NS3 helicase inhibitor project, biochemical, NIH Clinical Collection (AID 743272).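 Further: HCV NS3 helicase with a Cy5 labelled single stranded DNA probe.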 Conditions: fluorescence interference counterscreen, stronger effect = lower value.
For assay [6], the system named is Neuropilin-2 / VEGF-C interaction (human). Put plainly: inhibitors of NRP2–VEGF-C binding, biochemical, microplate binding format, z-score (AID 743281). Conditions: microplate NRP2/VEGF-C binding assay; stronger effect = lower value.
Assay [7] in a line: stimulators of nuclear beta-catenin in C2C12, primary screen, imaging, WNT3A-conditioned medium, mouse C2C12, NPC library (AID 1117326; in the data active means nuclear beta-catenin stimulation mostly above about 4.2%, no sharp cut-off; inactive means mostly below about 10%). Conditions: stronger effect = higher value.
Assay [8] can be described thus: stimulators of insulin release from INS-1E, primary screen, cell-based, 5 mM glucose, NPC library (AID 1117329;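 active means compound raises insulin release from rat beta cells at 5 mM glucose, no numeric limit stated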). Conditions: rat INS-1E insulin secretion, at 10 µM, stronger effect = higher value.
Assay [9] can be described thus: growth inhibition of GSK3B-pretreated HCT116 cells – cell-based, CellTiter-Glo, 0.2 to 20 µM (AID 1117336;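 active means compounds lowering colon cancer cell viability after pretreatment blocking the GSK3B kinase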). Conditions: HCT116 viability after GSK3B inhibitor, at 20 µM, stronger effect = higher value.
Assay [10] can be described thus: inhibition of endothelial tube formation, primary screen, imaging, VEGF stimulated, CD31 staining, tube area, NPC library (AID 1117340;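 active means compound that reduces growth-factor-driven endothelial tube area in a mixed cell culture, no cutoff stated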). Conditions: VEGF-stimulated ADSC/ECFC co-culture, at 10 µM, stronger effect = higher value.
Assay [11] in a line: glucagon-like peptide 1 release enhancers, primary assay, NCI-H716 cell line, NPC library (AID 1117341;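 active means compound raises GLP1 secretion from the human gut endocrine cells, with no numeric limit stated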). Conditions: NCI-H716 cells, at 10 µM, stronger effect = higher value.
Assay [12] is described as follows: HCT116 colon cancer cell growth inhibition, primary screen, CellTiter-Glo luminescence, NPC library (AID 1117342;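 active means compounds that lower survival of HCT116 colon cancer cells in the luminescence readout, no numeric limit stated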). Conditions: at 20 µM (top of the series). (Cellular ATP, detected with luciferase, serves as a proxy for viable cell number.)
The nature of assay [13]: CellTiter-Glo luminescent readout of SW480 viability loss, NPC library primary (AID 1117343;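 active means compounds that lower viability of the colon cancer cells in the luminescence readout, with no numeric limit stated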). Conditions: CellTiter-Glo luminescence; at 20 µM (top of the series).
Assay [14] in a line: decreased DLD-1 cellular survival, CellTiter-Glo luminescent readout, NPC compound collection, primary HTS (AID 1117346;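 active means compounds that lower survival of DLD-1 colon cancer cells in the luminescence readout, no cutoff given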). Conditions: DLD-1 viability, CellTiter-Glo luminescence; at 20 µM (top of the series).
For assay [15], the system named is Hepatitis C virus NS3 helicase. Put plainly: HCV NS3 helicase inhibitors, primary screen, biochemical, fluorescence polarization, LOPAC1280 library (AID 687035; in the data active means inhibition above about 37%). Conditions: Purified HCV NS3 helicase, Cy5-dT15 ssDNA binding fluorescence polarization; stronger effect = higher value; concentration not given here.
Assay [16] can be described thus: Cy5 fluorescence quenching or enhancement artefacts, artefact control for HCV NS3 helicase inhibitor project, biochemical, LOPAC1280 (AID 687037). Conditions: Cy5-DNA-NS3h complex fluorescence interference counterscreen.

As usually defined, the viability is a read-out of living cells in per cent, often relative to untreated cells. Usually inhibition stands for the change of the read-out against control, counted positive when it falls. With `CCCN[C@H]1CCc2nc(N)sc2C1`, the parasite load remaining in assay [1] was 115% (inactive) and 91.5% (inactive) and 28.8% (inactive). In assay [1], the viability was 75% and 71% and 70.5%. The fluorescence ratio was 1.02 (inactive) in [2]; 0.97 (inactive) and 1 (inactive) in assay [5]. Moreover, the inhibition is -0.4% (inactive) in [3]; -1.64% (inactive) and 0.67% (inactive) in assay [4]. The z-score in [6] was -0.903 (inactive) and 0.751 (inactive). The nuclear beta-catenin stimulation in assay [7] (at 10 µM) was 0.9% (inactive); in assay [7] (stimulation, at 2 µM), 0.5%. Further, the insulin secretion stimulation in assay [8] was -3.1% (inactive). Further, in assay [9], the viability decrease was 7.2% (inactive). In addition, the tube area decrease in assay [10] is -9.5% (inactive). For the same compound, the GLP1 secretion stimulation in [11] is 2.6% (inactive). The inhibition of viability in assay [12] is 5.4% (inactive). Besides, the viability decrease (inhibition) is 51.7% (active) in [13] and 38.1% (inactive) in assay [14].

With `CCN(CC)CC1CCCCN1CC(=O)N1c2ccccc2C(=O)Nc2cccnc21` (stereo unspecified), the parasite load remaining in assay [1] is 84.2% (inactive). For the same compound, the viability in assay [1] was 71.2%. In addition, the fluorescence ratio in assay [2] and in assay [5] was 1.04 (inactive) each time. Moreover, the inhibition in [3] was -2.77% (inactive); in assay [4], -2.41% (inactive). Further, in [6], the z-score was -0.131 (inactive). The nuclear beta-catenin stimulation is 6.3% (inactive) in [7] (at 10 µM) and 1.6% in assay [7] (stimulation, at 2 µM). Further, in assay [8], the insulin secretion stimulation is 4% (inactive). Besides, the viability decrease in assay [9] is -12.6% (inactive). In addition, the tube area decrease in assay [10] is -28.2% (inactive). For the same compound, in [11], the GLP1 secretion stimulation was 7.7% (inactive). Further, in assay [12], the inhibition of viability was 1.17% (inactive). Moreover, the values for the viability decrease (inhibition) in assay [13] and in [14] were -3.8% (inactive) and 6.8% (inactive), respectively.

Consider `CC[C@@]1(O)C(=O)OCc2c1cc1n(c2=O)Cc2cc3c(CN(C)C)c(O)ccc3nc2-1`, for which the values for the fluorescence ratio in assay [2] and in assay [5] were 1.05 (inactive) and 1.02 (inactive), respectively. In addition, the inhibition in assay [3] is 1.98% (inactive); in assay [4], 3.75% (inactive). Besides, the z-score in assay [6] is 1.52 (inactive). The nuclear beta-catenin stimulation in [7] (at 10 µM) was 55.8% (active); in [7] (stimulation, at 2 µM), 20.6%. Further, the insulin secretion stimulation in [8] is 0.5% (inactive). The viability decrease in assay [9] was 61.2% (active). In addition, in assay [10], the tube area decrease was 107% (active). Also, the GLP1 secretion stimulation in [11] was -4.3% (inactive). For the same compound, in [12], the inhibition of viability is 52.2% (active). For the same compound, the viability decrease (inhibition) in [13] is 75% (active); in assay [14] it was 67.8% (active).

With `CN1CCCCC1CCN1c2ccccc2Sc2ccc(S(C)=O)cc21` (stereo unspecified), the fluorescence ratio was 0.96 (inactive) in assay [2] and 0.95 (inactive) in [5]. For the same compound, the results for the inhibition in assay [3] and in assay [4] were -2.77% (inactive) and -3.18% (inactive), respectively. For the same compound, the z-score in assay [6] was 0.284 (inactive). Besides, the nuclear beta-catenin stimulation in assay [7] (at 10 µM) is 2.6% (inactive); in [7] (stimulation, at 2 µM), 3.5%. Further, the insulin secretion stimulation in assay [8] is 15.2% (inactive). The viability decrease in [9] is 51% (active). Further, the tube area decrease in assay [10] is 16.9% (inactive). Further, in assay [11], the GLP1 secretion stimulation is 12.7% (inactive). Also, the inhibition of viability in assay [12] was 36.7% (active). Moreover, the viability decrease (inhibition) in [13] is 31.7% (inactive); in assay [14], 9.3% (inactive).

Consider `CN1CCN2c3ccccc3Cc3ccccc3C2C1` (stereo unspecified), for which, in assay [1], the parasite load remaining is 78.7% (inactive) and 106% (inactive) and 104% (inactive). Besides, the inhibition in assay [15] was -3% (inactive). The fluorescence ratio (interference) in assay [16] was 0.9 (inactive). Further, the nuclear beta-catenin stimulation in assay [7] (at 10 µM) was 0.3% (inactive); in [7] (stimulation, at 2 µM), -0.9%. In assay [8], the insulin secretion stimulation is 43.4% (active). Moreover, the viability decrease in assay [9] was 6.5% (inactive). Besides, the tube area decrease in assay [10] is 26.3% (inactive). Besides, the GLP1 secretion stimulation in [11] was 3.1% (inactive). For the same compound, the inhibition of viability in assay [12] was 20.5% (inactive). In addition, the values for the viability decrease (inhibition) in assay [13] and in [14] were 76% (active) and 6.6% (inactive), respectively.

Regarding `COCCCC/C(=N\OCCN)c1ccc(C(F)(F)F)cc1`, the parasite load remaining in assay [1] was 94.5% (inactive). Besides, in assay [1], the viability was 63.8%. Besides, in assay [6], the result was inactive. Further, the nuclear beta-catenin stimulation in assay [7] (at 10 µM) is 0.8% (inactive); in assay [7] (stimulation, at 2 µM) it was 0.4%. For the same compound, the insulin secretion stimulation in [8] was 1.6% (inactive). The viability decrease in assay [9] is -112% (inactive). Besides, the tube area decrease in assay [10] is -2.4% (inactive). Further, in assay [11], the GLP1 secretion stimulation is -1.9% (inactive). Further, the inhibition of viability in assay [12] is 37.3% (inactive). Further, the viability decrease (inhibition) in assay [13] was 15.4% (inactive); in assay [14] it was 23.5% (inactive).

Take `CN(CCOc1ccc(NS(C)(=O)=O)cc1)CCc1ccc(NS(C)(=O)=O)cc1`: in [1], the parasite load remaining was 94% (inactive) and 61.2% (inactive). Besides, the viability in assay [1] is 70% and 214%. Moreover, the z-score in assay [6] is -1.11 (inactive). The nuclear beta-catenin stimulation was -0.7% (inactive) in [7] (at 10 µM) and 1.6% in assay [7] (stimulation, at 2 µM). The insulin secretion stimulation in assay [8] is 1.25% (inactive). Moreover, in assay [9], the viability decrease is 12.3% (inactive). In [10], the tube area decrease was 3.3% (active). In assay [11], the GLP1 secretion stimulation is 0.3% (inactive). Also, in [12], the inhibition of viability is 11.9% (inactive). For the same compound, the viability decrease (inhibition) in assay [13] is 13% (inactive); in assay [14] it was -6.9% (inactive).
